Over roughly 16,000 sequences, “rpm ratio (pull-down/input)” has its median near 0.5; the highest 2% begin near 5.5. What follows is part of a selection rich in the highest values, with near analogues and random picks from the rest.

The assay addresses T1, MBP-FoxP3dN (Mus musculus, UniProt Q99JB6 188-423).
T1 sequence: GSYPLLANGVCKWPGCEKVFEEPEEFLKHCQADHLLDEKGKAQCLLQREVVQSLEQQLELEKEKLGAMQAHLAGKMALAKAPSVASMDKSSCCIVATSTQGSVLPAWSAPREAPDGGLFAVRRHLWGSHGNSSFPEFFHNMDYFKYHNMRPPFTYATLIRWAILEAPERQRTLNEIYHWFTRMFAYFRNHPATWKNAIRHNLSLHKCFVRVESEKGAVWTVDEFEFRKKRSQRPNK
Kind of assay: PD-seq (MBP pull-down with sequencing); 20 mM Tris-HCl pH 7.5, 100 mM NaCl, 1.5 mM MgCl2, 0.4 uM protein, 0.1 uM dsDNA library, 30 min, room temperature, amylose pull-down; high values mean tight binding. The settings on record: protein: recombinant; tags: His6-MBP; chain copies: 2; dsDNA, one strand shown. In outline: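 Binding is the reads-per-million enrichment of pull-down relative to input, pooled across replicates. For this, 0.4 µM His6-MBP-tagged mouse FoxP3 or FoxP1 fragment lacking the N-terminus, made in E. coli, was incubated with 0.1 µM Klenow-filled double-stranded degenerate DNA library for 30 min at room temperature in Tris pH 7.5 buffer with NaCl and MgCl2. Complexes bound to amylose resin were washed three times before proteinase K released the DNA for PCR barcoding and Illumina sequencing.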
Regarding “GATGATTGTTCTCCCAGCTGATGAATTTTGTGCATCGAGTAAACAAATTTTCCTAATCTTTCTGTTCAAGCGCCATCTAC”, the binding signal is 2.27 RPM ratio (pull-down/input).

For “GATGATTGTTCTCCCAGCTGATGAATTGAATAGCTCGAGTAAACAAATTTTCCTAATCTTTCTGTTCAAGCGCCATCTAC”, the binding signal was 0.346 RPM ratio (pull-down/input).

Turning to “GATGATTGTTCTCCCAGCTGATGAATTAACAACTTCGAGTAAACAAATTTTCCTAATCTTTCTGTTCAAGCGCCATCTAC”, the binding signal was 0.722 RPM ratio (pull-down/input).

On to “GATGATTGTTCTCCCAGCTGATGAATTAAGTCGCTCGAGTAAACAAATTTTCCTAATCTTTCTGTTCAAGCGCCATCTAC”, for which the binding signal is 0.441 RPM ratio (pull-down/input).

Take “GATGATTGTTCTCCCAGCTGATGAATTTTCCTTATCGAGTAAACAAATTTTCCTAATCTTTCTGTTCAAGCGCCATCTAC”: the binding signal was 0.31 RPM ratio (pull-down/input).

Consider “GATGATTGTTCTCCCAGCTGATGAATTGTTCGCATCGAGTAAACAAATTTTCCTAATCTTTCTGTTCAAGCGCCATCTAC”, for which the binding signal was 1.1 RPM ratio (pull-down/input).

As to “GATGATTGTTCTCCCAGCTGATGAATTATGTATATCGAGTAAACAAATTTTCCTAATCTTTCTGTTCAAGCGCCATCTAC”, the binding signal is 5.96 RPM ratio (pull-down/input).

In the case of “GATGATTGTTCTCCCAGCTGATGAATTCTCCCGTTCGAGTAAACAAATTTTCCTAATCTTTCTGTTCAAGCGCCATCTAC”, the binding signal is 0.247 RPM ratio (pull-down/input).

With “GATGATTGTTCTCCCAGCTGATGAATTCCCTCATTCGAGTAAACAAATTTTCCTAATCTTTCTGTTCAAGCGCCATCTAC”, the binding signal was 0.325 RPM ratio (pull-down/input).

Consider “GATGATTGTTCTCCCAGCTGATGAATTTTGCTTGTCGAGTAAACAAATTTTCCTAATCTTTCTGTTCAAGCGCCATCTAC”, for which the binding signal was 5.89 RPM ratio (pull-down/input).

Consider “GATGATTGTTCTCCCAGCTGATGAATTTATTGTCTCGAGTAAACAAATTTTCCTAATCTTTCTGTTCAAGCGCCATCTAC”, for which the binding signal was 6.72 RPM ratio (pull-down/input).

As for “GATGATTGTTCTCCCAGCTGATGAATTGTATGATTCGAGTAAACAAATTTTCCTAATCTTTCTGTTCAAGCGCCATCTAC”, the binding signal was 2.94 RPM ratio (pull-down/input).

On to “GATGATTGTTCTCCCAGCTGATGAATTAGACAAATCGAGTAAACAAATTTTCCTAATCTTTCTGTTCAAGCGCCATCTAC”, for which the binding signal was 0.417 RPM ratio (pull-down/input).

In the case of “GATGATTGTTCTCCCAGCTGATGAATTGTTGCAATCGAGTAAACAAATTTTCCTAATCTTTCTGTTCAAGCGCCATCTAC”, the binding signal was 5.54 RPM ratio (pull-down/input).

For “GATGATTGTTCTCCCAGCTGATGAATTTATTTGCTCGAGTAAACAAATTTTCCTAATCTTTCTGTTCAAGCGCCATCTAC”, the binding signal was 6.11 RPM ratio (pull-down/input).

“GATGATTGTTCTCCCAGCTGATGAATTCCGCACTTCGAGTAAACAAATTTTCCTAATCTTTCTGTTCAAGCGCCATCTAC”: the binding signal was 1.22 RPM ratio (pull-down/input).

In the case of “GATGATTGTTCTCCCAGCTGATGAATTAGTCGAGTCGAGTAAACAAATTTTCCTAATCTTTCTGTTCAAGCGCCATCTAC”, the binding signal was 0.367 RPM ratio (pull-down/input).

On to “GATGATTGTTCTCCCAGCTGATGAATTTGAATTTTCGAGTAAACAAATTTTCCTAATCTTTCTGTTCAAGCGCCATCTAC”, for which the binding signal was 0.538 RPM ratio (pull-down/input).

Consider “GATGATTGTTCTCCCAGCTGATGAATTACGCCATTCGAGTAAACAAATTTTCCTAATCTTTCTGTTCAAGCGCCATCTAC”, for which the binding signal was 5.04 RPM ratio (pull-down/input).

On to “GATGATTGTTCTCCCAGCTGATGAATTGTATATATCGAGTAAACAAATTTTCCTAATCTTTCTGTTCAAGCGCCATCTAC”, for which the binding signal is 3.21 RPM ratio (pull-down/input).

In the case of “GATGATTGTTCTCCCAGCTGATGAATTGGGAATTTCGAGTAAACAAATTTTCCTAATCTTTCTGTTCAAGCGCCATCTAC”, the binding signal was 1.3 RPM ratio (pull-down/input).

For “GATGATTGTTCTCCCAGCTGATGAATTTATTTGTTCGAGTAAACAAATTTTCCTAATCTTTCTGTTCAAGCGCCATCTAC”, the binding signal is 6.33 RPM ratio (pull-down/input).

In the case of “GATGATTGTTCTCCCAGCTGATGAATTATTAGCTTCGAGTAAACAAATTTTCCTAATCTTTCTGTTCAAGCGCCATCTAC”, the binding signal is 0.671 RPM ratio (pull-down/input).

For the sequence “GATGATTGTTCTCCCAGCTGATGAATTTATGTTATCGAGTAAACAAATTTTCCTAATCTTTCTGTTCAAGCGCCATCTAC”, the binding signal is 3.24 RPM ratio (pull-down/input).

As to “GATGATTGTTCTCCCAGCTGATGAATTTATGTTGTCGAGTAAACAAATTTTCCTAATCTTTCTGTTCAAGCGCCATCTAC”, the binding signal was 4.93 RPM ratio (pull-down/input).

As for “GATGATTGTTCTCCCAGCTGATGAATTAGTTAGTTCGAGTAAACAAATTTTCCTAATCTTTCTGTTCAAGCGCCATCTAC”, the binding signal was 4.22 RPM ratio (pull-down/input).

Consider “GATGATTGTTCTCCCAGCTGATGAATTGCTGCATTCGAGTAAACAAATTTTCCTAATCTTTCTGTTCAAGCGCCATCTAC”, for which the binding signal is 6.8 RPM ratio (pull-down/input).

For the sequence “GATGATTGTTCTCCCAGCTGATGAATTAGGCGCCTCGAGTAAACAAATTTTCCTAATCTTTCTGTTCAAGCGCCATCTAC”, the binding signal is 1.35 RPM ratio (pull-down/input).

As to “GATGATTGTTCTCCCAGCTGATGAATTTTACGCCTCGAGTAAACAAATTTTCCTAATCTTTCTGTTCAAGCGCCATCTAC”, the binding signal is 0.506 RPM ratio (pull-down/input).

Regarding “GATGATTGTTCTCCCAGCTGATGAATTTTCCCATTCGAGTAAACAAATTTTCCTAATCTTTCTGTTCAAGCGCCATCTAC”, the binding signal is 0.252 RPM ratio (pull-down/input).

Turning to “GATGATTGTTCTCCCAGCTGATGAATTTCATCTGTCGAGTAAACAAATTTTCCTAATCTTTCTGTTCAAGCGCCATCTAC”, the binding signal was 0.411 RPM ratio (pull-down/input).

Regarding “GATGATTGTTCTCCCAGCTGATGAATTCCGCGCATCGAGTAAACAAATTTTCCTAATCTTTCTGTTCAAGCGCCATCTAC”, the binding signal was 1.39 RPM ratio (pull-down/input).

Source of the values: publication PMC12820563, “FoxP3 forms a head-to-head dimer in vivo and stabilizes its multimerization on adjacent microsatellites”.
